These results are taken from the supplement of paper PMC10981050.

Several values for one entry are separate records, joined by “and”; a condition that tells them apart may be missing. Equal entries are not always repeated. Structures can show the parent of a compound that is named as a salt.

Test in all cases: cell viability relative to vehicle control; higher = less cytotoxic
What all share (conditions): 10 µM

The subject of one test is K562. In a few lines: (§1)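 Screening covered the Selleck bioactive, kinase and epigenetic probe libraries, less identity-inconsistent compounds, on CRISPR-edited mutant clones and isogenic wild-type clones of four leukaemia lines. Cells, at 2000 per well in 50 µL medium, received a single 10 µM acoustically dispensed dose. After 48 h the supernatant was removed and CellTiter-Glo luminescence was read. Viability was analysed in Genedata Screener as percent of the on-plate vehicle control.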

The test system of another test is MARIMO. Summed up: as §1
Another test has as its system MOLM14. Summed up: as §1
For a further test, the system named is OCI-AML2. Summed up:
as §1

What is called cell viability is a read-out of living cells in per cent, often relative to untreated cells. For `CCC(=O)O[C@]1(C(=O)SCF)[C@H](C)C[C@H]2[C@@H]3C[C@H](F)C4=CC(=O)C=C[C@]4(C)[C@@]3(F)[C@@H](O)C[C@@]21C` [Fluticasone propionate (Flonase, Veramyst)], the cell viability with K562 (SRSF2 genotype: SRSF2 P95H/wt) is 92.7% and 86.5%; in the test with K562 (SRSF2 genotype: SRSF2 wt/wt), 88%; in the test on MARIMO (SRSF2 genotype: SRSF2 P95H/wt), 87.8%; in the test with MARIMO (SRSF2 genotype: SRSF2 wt/wt) it was 99%; in the test on MOLM14 (SRSF2 genotype: SRSF2 P95H/wt), 85.3%; in the test with MOLM14 (SRSF2 genotype: SRSF2 wt/wt) it was 83.2%. Also, the cell viability came to 86.7% with OCI-AML2 (SRSF2 genotype: P95H/wt) and 108% in the test with OCI-AML2 (SRSF2 genotype: wt/wt).
As to `O=C1NC(=O)/C(=C/c2cccc(C(F)(F)F)c2)S1`, the cell viability in the test on K562 (SRSF2 genotype: SRSF2 P95H/wt) was 107% and 103%; with K562 (SRSF2 genotype: SRSF2 wt/wt), 110%; in the test with MARIMO (SRSF2 genotype: SRSF2 P95H/wt), 105%; in the test with MARIMO (SRSF2 genotype: SRSF2 wt/wt), 94.9%; in the test with MOLM14 (SRSF2 genotype: SRSF2 P95H/wt), 97.4%; in the test with MOLM14 (SRSF2 genotype: SRSF2 wt/wt), 102%. Besides, the figures for the cell viability in the test with OCI-AML2 (SRSF2 genotype: P95H/wt) and with OCI-AML2 (SRSF2 genotype: wt/wt) were 111% and 104%, respectively.
Regarding `CCOC(=O)[C@H](CCc1ccccc1)N[C@@H](C)C(=O)N1C(=O)N(C)C[C@H]1C(=O)O` [Imidapril HCl], the cell viability in the test on K562 (SRSF2 genotype: SRSF2 P95H/wt) is 93.9% and 85.6%; in the test with K562 (SRSF2 genotype: SRSF2 wt/wt) it was 90.9%; in the test on MARIMO (SRSF2 genotype: SRSF2 P95H/wt), 84.9%; in the test with MARIMO (SRSF2 genotype: SRSF2 wt/wt), 94.4%; in the test with MOLM14 (SRSF2 genotype: SRSF2 P95H/wt), 95.1%; with MOLM14 (SRSF2 genotype: SRSF2 wt/wt), 95.2%. Also, the cell viability stood at 108% with OCI-AML2 (SRSF2 genotype: P95H/wt) and 87.7% in the test on OCI-AML2 (SRSF2 genotype: wt/wt).
For the compound `Cc1ccccc1N=Nc1ccc(NC(=O)c2ccnn2C)c(C)c1`, the cell viability was 84.3% and 77.9% with K562 (SRSF2 genotype: SRSF2 P95H/wt); 88% in the test on K562 (SRSF2 genotype: SRSF2 wt/wt); 82.3% in the test on MARIMO (SRSF2 genotype: SRSF2 P95H/wt); 87.2% in the test with MARIMO (SRSF2 genotype: SRSF2 wt/wt); 102% in the test on MOLM14 (SRSF2 genotype: SRSF2 P95H/wt); 95% with MOLM14 (SRSF2 genotype: SRSF2 wt/wt). Further, the results for the cell viability with OCI-AML2 (SRSF2 genotype: P95H/wt) and in the test on OCI-AML2 (SRSF2 genotype: wt/wt) were 73.1% and 74.5%, respectively.
Take `O=C(O)[C@H]1O[C@@H](Oc2cc3oc(-c4ccccc4)cc(=O)c3c(O)c2O)[C@H](O)[C@@H](O)[C@@H]1O` [Baicalin]: the cell viability in the test on K562 (SRSF2 genotype: SRSF2 P95H/wt) is 98.7% and 105%; in the test on K562 (SRSF2 genotype: SRSF2 wt/wt) it was 109%; in the test on MARIMO (SRSF2 genotype: SRSF2 P95H/wt), 101%; in the test on MARIMO (SRSF2 genotype: SRSF2 wt/wt) it was 97.8%; in the test with MOLM14 (SRSF2 genotype: SRSF2 P95H/wt), 98.7%; in the test on MOLM14 (SRSF2 genotype: SRSF2 wt/wt), 107%. Besides, the cell viability with OCI-AML2 (SRSF2 genotype: P95H/wt) worked out at 99.9%; with OCI-AML2 (SRSF2 genotype: wt/wt), 95.3%.
Turning to `C[C@]12CCC3=C4CCC(=O)C=C4CC[C@H]3[C@@H]1CC[C@@]2(O)CC#N` [Dienogest], the cell viability in the test on K562 (SRSF2 genotype: SRSF2 P95H/wt) was 104% and 96.7%; in the test on K562 (SRSF2 genotype: SRSF2 wt/wt) it was 102%; in the test with MARIMO (SRSF2 genotype: SRSF2 P95H/wt), 93%; in the test with MARIMO (SRSF2 genotype: SRSF2 wt/wt), 107%; with MOLM14 (SRSF2 genotype: SRSF2 P95H/wt) it was 100%; in the test with MOLM14 (SRSF2 genotype: SRSF2 wt/wt), 103%. Also, the cell viability with OCI-AML2 (SRSF2 genotype: P95H/wt) stood at 104%; in the test on OCI-AML2 (SRSF2 genotype: wt/wt), 106%.
Turning to `O=C(NC[C@H](O)CN1CCc2ccccc2C1)c1cc(NC2COC2)ncn1`, the cell viability in the test on K562 (SRSF2 genotype: SRSF2 P95H/wt) was 95.9% and 92.8%; with K562 (SRSF2 genotype: SRSF2 wt/wt), 95.6%; in the test with MARIMO (SRSF2 genotype: SRSF2 P95H/wt), 87.6%; with MARIMO (SRSF2 genotype: SRSF2 wt/wt), 98.1%; with MOLM14 (SRSF2 genotype: SRSF2 P95H/wt) it was 88.8%; in the test on MOLM14 (SRSF2 genotype: SRSF2 wt/wt), 92.6%. Moreover, the figures for the cell viability with OCI-AML2 (SRSF2 genotype: P95H/wt) and in the test with OCI-AML2 (SRSF2 genotype: wt/wt) were 76.3% and 77.1%, respectively.
Consider `CCN(CC)CC(=O)Nc1c(C)cccc1C` [Lidocaine hydrochloride], for which the cell viability in the test with K562 (SRSF2 genotype: SRSF2 P95H/wt) was 102% and 103%; in the test on K562 (SRSF2 genotype: SRSF2 wt/wt), 106%; with MARIMO (SRSF2 genotype: SRSF2 P95H/wt), 101%; in the test with MARIMO (SRSF2 genotype: SRSF2 wt/wt) it was 107%; with MOLM14 (SRSF2 genotype: SRSF2 P95H/wt), 99.3%; with MOLM14 (SRSF2 genotype: SRSF2 wt/wt), 102%. The cell viability was 100% with OCI-AML2 (SRSF2 genotype: P95H/wt) and 97.1% in the test on OCI-AML2 (SRSF2 genotype: wt/wt).
Take `Cc1cc(C(=O)O)n[nH]1`: the cell viability in the test with K562 (SRSF2 genotype: SRSF2 P95H/wt) is 108% and 101%; in the test with K562 (SRSF2 genotype: SRSF2 wt/wt), 103%; in the test with MARIMO (SRSF2 genotype: SRSF2 P95H/wt), 104%; with MARIMO (SRSF2 genotype: SRSF2 wt/wt), 111%; in the test with MOLM14 (SRSF2 genotype: SRSF2 P95H/wt), 96.4%; with MOLM14 (SRSF2 genotype: SRSF2 wt/wt), 111%. For the same compound, the cell viability in the test with OCI-AML2 (SRSF2 genotype: P95H/wt) amounted to 101%; with OCI-AML2 (SRSF2 genotype: wt/wt), 104%.
Regarding `O=c1cc(-c2ccc(O)c(O)c2)oc2cc(O)c([C@@H]3O[C@H](CO)[C@@H](O)[C@H](O)[C@H]3O)c(O)c12` [Homoorientin], the cell viability in the test on K562 (SRSF2 genotype: SRSF2 P95H/wt) is 90.2% and 85%; in the test on K562 (SRSF2 genotype: SRSF2 wt/wt), 84.1%; in the test with MARIMO (SRSF2 genotype: SRSF2 P95H/wt) it was 83.8%; in the test with MARIMO (SRSF2 genotype: SRSF2 wt/wt), 90%; with MOLM14 (SRSF2 genotype: SRSF2 P95H/wt) it was 83.2%; with MOLM14 (SRSF2 genotype: SRSF2 wt/wt), 90%. Besides, the cell viability with OCI-AML2 (SRSF2 genotype: P95H/wt) is 86.7%; in the test on OCI-AML2 (SRSF2 genotype: wt/wt) it was 88.7%.
